Compounds with a hit are over-represented: about 11% of the library has one in this group of screens.
HEK293 tox: kills HEK 293 cells; HEK 293 viability, ATP luminescence (CellTiter-Glo), 48-72 h; Potency, µM (top dose mostly 115 µM), inactives show at the highest dose activity change, negative = cytotoxicity, most hits filed as inhibitors; actives 6.6% (n = 94,000); also: % is scaled to controls: 0 for no effect and ±100 for the full control effect; nearly all actives have a fitted effect of over 60% in size
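Cytotoxicity was scored by loss of ATP-coupled luminescence (CellTiter-Glo) in HEK 293 cells. Compound treatment ran 48 or 72 hr at 37 degree Celsius, 5% CO2, 95% humidity.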
FLuc inh: blocks purified firefly luciferase enzyme activity. purified P. pyralis luciferase, luminescence, biochemical. Potency, µM (titrated, usually from 115 µM), actives largely listed as inhibitors. actives 2.5% (n = 76,000). AID 1347043; also: % is scaled to controls: 0 for no effect and ±100 for the full control effect; nearly all actives have a fitted effect of over 65% in size
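Cell-free enzyme assay, 10nM P. pyralis luciferase, luciferin and ATP each at 10uM. Inhibition profiled over a 6-point titration, read as luminescence.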
hNpr1 antagonist: blocks ANP-stimulated signaling of human Npr1 receptor. P16066. HEK293 hNpr1 GloSensor cGMP, ANP-stimulated luminescence. Potency, µM (highest dose often 46.3 µM), for the others: top-dose activity change, negative = inhibition, usual class: inhibitors. actives 1.6% (n = 76,000). AID 1347048; calls by dose curve; also: % is scaled to controls: 0 for no effect and ±100 for the full control effect; nearly all actives have a fitted effect of over 60% in size
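Compound pre-incubated 30 min at room temperature on GloSensor-loaded HEK293 cells stably carrying hNpr1 and the pGS-40F cGMP biosensor. Stimulation uses hNppA at 0.1 nM final; luminescence is taken at baseline and 20 min post-agonist.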
3T3 cytotox: NIH 3T3 cell cytotoxicity | AID 1345082 | NIH 3T3 viability, CellTiter-Glo ATP luminescence, 48-72 h | actives 4.3% (n = 94,000) | Potency, µM (highest dose often 96.7 µM), without a hit: at the highest dose activity change, negative = cytotoxicity, actives largely listed as inhibitors; also: % is scaled to controls: 0 for no effect and ±100 for the full control effect; nearly all actives have a fitted effect of over 55% in size
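Luminescent ATP readout (CellTiter-Glo, 10 min RT) after 48 or 72 hr compound exposure of NIH 3T3 cells seeded at 400 cells/well in 1536-well format; quantitative HTS.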
NPR1 antag cnf: hNpr1 antagonism, confirmation assay. shares compounds with hNpr1 antagonist. HEK293 hNpr1 cGMP GloSensor luminescence, ANP-stimulated. Potency, µM (titrated, usually from 57.6 µM), for inactives: at the highest dose activity change, negative = inhibition, most hits filed as inhibitors. actives 76% (n = 1,400); calls by dose curve; also: nearly all actives have a fitted effect of over 70% in size
NPR2 antag: selectivity test of Npr1 antagonists against human Npr2; shares compounds with hNpr1 antagonist; HEK293 hNpr2 GloSensor cGMP luminescence, CNP-stimulated; Potency, µM (series often up to 57.6 µM), for the others: at the top dose activity change, negative = inhibition, actives largely listed as inhibitors; actives 67% (n = 1,400); calls by dose curve; also: nearly all actives have a fitted effect of over 70% in size
FLuc inh counter: inhibits firefly luciferase, false Npr1 antagonist flag; shares compounds with hNpr1 antagonist; Potency, µM (series often up to 57.6 µM), without a hit: top-dose activity change, negative = inhibition, hits mostly inhibitors; actives 0.7% (n = 1,400); purified FLuc enzyme, luminescence, Km substrate; also: 0% is about no effect
GloSensor ctrl: reduces cGMP signal in GloSensor control cells; shares compounds with hNpr1 antagonist; HEK293 GloSensor cGMP, SNP-stimulated, luminescence; Potency, µM (titrated, usually from 57.6 µM), for the others: top-dose activity change, negative = inhibition, most hits filed as inhibitors; actives 69% (n = 1,400); AID 1347051; calls by dose curve; also: % is scaled to controls: 0 for no effect and ±100 for the full control effect; nearly all actives have a fitted effect of over 70% in size
An asterisk follows results filed as active; [ ] = remark or other dose. Unless noted, calls follow the shape of the dose curve; as a rule, active = well fitted curve in the direction sought with a large enough effect; inconclusive = small, poorly fitted or top-dose-only effect, or another doubt; inactive = no such curve, though single readings can be large; an effect the other way counts as inactive or inconclusive. Potency is read from the fitted curve at half-maximal effect.

`CC(=O)Nc1ccc(S(=O)(=O)N[C@H]2CO[C@H]3[C@@H]2OC[C@@H]3n2nnnc2Oc2ccc(-n3ccnc3)cc2)cc1` gave HEK293 tox -13%, FLuc inh inactive, hNpr1 antagonist 2% and 3T3 cytotox 3%.
For O=C1COc2ccc(OCc3ccc(F)cc3)nc2CN1CCOc1ccccc1 the results were HEK293 tox inconclusive, FLuc inh inactive, hNpr1 antagonist 32µM*, 3T3 cytotox inconclusive, NPR1 antag cnf 35µM*, NPR2 antag 35µM*, FLuc inh counter -3%[86.2 µM] and GloSensor ctrl 28µM*.
O=C(OCc1ccccc1)N1CCOCC12CCN(Cc1ccc3[nH]ccc3c1)CC2 was read as HEK293 tox inconclusive, FLuc inh inactive, hNpr1 antagonist -21%[70.6 µM] and 3T3 cytotox inconclusive.
`CC(C)n1cnnc1C1CCCN1S(=O)(=O)c1ccccc1` (stereo not drawn) gave HEK293 tox -10% and 3T3 cytotox -9%.
Screening O=C(NCCOc1ccccc1)c1cnc2n1CCN(Cc1c[nH]c3ccccc13)CC2 returned HEK293 tox 100µM*, FLuc inh inactive, hNpr1 antagonist inconclusive, 3T3 cytotox inconclusive, NPR1 antag cnf 31µM*, NPR2 antag inconclusive, FLuc inh counter 4%[86.2 µM] and GloSensor ctrl 35µM*.
Screening COc1ccc([S+](=O)([O-])N2CCC3(CC2)OCCN(c2ccc(F)cc2)C3=O)cc1 returned HEK293 tox inconclusive, FLuc inh inactive, hNpr1 antagonist inconclusive, 3T3 cytotox inconclusive, NPR1 antag cnf 31µM*, NPR2 antag inconclusive, FLuc inh counter -2%[86.2 µM] and GloSensor ctrl 31µM*.
Cc1nn(C)c2nc(N3CCC(C#N)(c4ccccc4)CC3)sc12 was read as HEK293 tox 28µM*, FLuc inh inactive, hNpr1 antagonist 16µM*, 3T3 cytotox inconclusive, NPR1 antag cnf 22µM*, NPR2 antag 24µM*, FLuc inh counter 0% and GloSensor ctrl 22µM*.
For Cc1ccc(CNC(=O)CCC2CCN(S(=O)(=O)c3ccccc3)CC2)cc1 the results were HEK293 tox -24%, FLuc inh inactive, hNpr1 antagonist -24%, 3T3 cytotox inconclusive, NPR1 antag cnf -17%, NPR2 antag -11%, FLuc inh counter 3% and GloSensor ctrl -13%.
O=C(c1ccccc1F)N1CCCC(C(=O)N2CCC(N3CCCC3=O)CC2)C1 (stereo not drawn) was read as HEK293 tox inactive and 3T3 cytotox -10%.
For Cc1c(CN(C)c2cc(C3CC(O)C3)nc(N)n2)[nH]c2ccccc12 (stereo not drawn) the results were HEK293 tox -93%, FLuc inh inactive, hNpr1 antagonist 0.63µM*, 3T3 cytotox inconclusive, NPR1 antag cnf 0.43µM*, NPR2 antag 0.86µM*, FLuc inh counter 1% and GloSensor ctrl 0.43µM*.
For CC1=C[C@@H](CNCc2cccnc2)[C@H](C(C)C)C[C@H]1Cc1nnc(-c2ccncc2)o1 the results were HEK293 tox inconclusive, FLuc inh inactive, hNpr1 antagonist -15%[70.6 µM] and 3T3 cytotox inconclusive.
Cc1cc(C)cc(-c2cccc(CN)c2)c1 was read as HEK293 tox 56µM*, 3T3 cytotox 40µM*, NPR1 antag cnf 35µM*, NPR2 antag 31µM*, FLuc inh counter 5%[86.2 µM] and GloSensor ctrl inconclusive.
